An excerpt weighted towards active compounds, which were near 10% of everything screened.
ALDH1A1 inh = inhibitors of human aldehyde dehydrogenase 1A1; Purified ALDH1A1, NADH fluorescence, propionaldehyde substrate; Potency, µM (top dose mostly 75.3 µM), for inactives: at the highest dose activity, negative = inhibition, hits mostly inhibitors; 220,000 tested, 7.3% active; active = well fitted inhibition curve with a large enough effect, not every such curve was filed as active; inconclusive = small, poorly fitted or top-dose-only effect, or another doubt; inactive = no such curve, though single readings can be large or run the other way;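 also: potency is read from the fitted curve at half-maximal effect; plate controls were no enzyme wells and a reference inhibitor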
GLA spleen mod = inhibitors or activators of human alpha-galactosidase in spleen homogenate. P06280. human spleen homogenate, 4MU-alpha-Gal fluorescence, 40 min. Potency, µM (highest dose often 80 µM), for inactives: top-dose activity change, negative = inhibition, hits mostly inhibitors. 240,000 tested, 0.008% active. AID 2107;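 also: potency is read from the fitted curve at half-maximal effect; 0% = enzyme with vehicle and -100% = no enzyme basal signal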
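Spleen homogenate 1 ug + cpd (titration) + 4-MU-alpha-D-galactopyranoside 1 mM; 37C 40 min; 50 mM citrate/phosphate pH 5.0, 0.01% Tween-20; stop pH 10; fluorescence 365/440; AC50 via Hill.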
PNC inhibitor = perinucleolar compartment assembly inhibition; activity change (PNC), negative = inhibition, % at 10 µM; PC3M PTB-GFP, PNC prevalence imaging, 16 h; stronger effect = lower value; AID 2417; 140,000 tested, 3.1% active;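 active = readout at or below -70, meaning at least 70% loss of cells showing the perinucleolar compartment, a nuclear body marking cancer cells; inconclusive = readout between -30 and a set limit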;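 also: plate controls were DMSO wells for no effect and camptothecin positive control wells for full effect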
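Read-out is percentage of cells bearing a perinucleolar compartment, from automated 20x imaging of fixed, Hoechst-stained PC3M PTB-GFP cells. Cells were seeded 4 h, then exposed 16 h to compound (23 nl of library stock) in duplicate plates.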
GLA inh pH 4.5 = inhibitors of human alpha-galactosidase A at pH 4.5; purified enzyme, 4-MU-alpha-Gal fluorescence, pH 4.5; activity change, negative = inhibition, % at 105 µM; 230,000 tested, under 10 active; AID 1467;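 also: 0% = full activity with enzyme and -100% = basal without enzyme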
Target sequence (P06280 whole entry, looked up): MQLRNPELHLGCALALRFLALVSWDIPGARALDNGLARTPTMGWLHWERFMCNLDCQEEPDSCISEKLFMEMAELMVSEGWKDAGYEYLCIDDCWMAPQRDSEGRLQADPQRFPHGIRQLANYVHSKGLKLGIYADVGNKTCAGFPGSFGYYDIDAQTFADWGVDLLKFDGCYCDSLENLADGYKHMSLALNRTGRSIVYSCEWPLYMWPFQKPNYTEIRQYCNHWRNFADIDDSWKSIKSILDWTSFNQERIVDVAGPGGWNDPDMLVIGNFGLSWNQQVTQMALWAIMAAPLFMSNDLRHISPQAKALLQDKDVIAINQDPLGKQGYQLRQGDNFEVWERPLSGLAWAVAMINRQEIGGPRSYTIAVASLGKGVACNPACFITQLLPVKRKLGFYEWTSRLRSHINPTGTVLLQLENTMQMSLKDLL
HPGD block = HPGD (human) dehydrogenase inhibition. Potency, µM, inactives show top-dose activity change, negative = inhibition, usual class: inhibitors. 150,000 tested, 4.3% active. AID 894. P15428. purified HPGD, NADH fluorescence kinetic, PGE2 substrate; active = well fitted inhibition curve with a large enough effect, not every such curve was filed as active; inconclusive = small, poorly fitted or top-dose-only effect, or another doubt; inactive = no such curve, though single readings can be large or run the other way; also: potency is read from the fitted curve at half-maximal effect
Target sequence (P15428 whole entry, looked up): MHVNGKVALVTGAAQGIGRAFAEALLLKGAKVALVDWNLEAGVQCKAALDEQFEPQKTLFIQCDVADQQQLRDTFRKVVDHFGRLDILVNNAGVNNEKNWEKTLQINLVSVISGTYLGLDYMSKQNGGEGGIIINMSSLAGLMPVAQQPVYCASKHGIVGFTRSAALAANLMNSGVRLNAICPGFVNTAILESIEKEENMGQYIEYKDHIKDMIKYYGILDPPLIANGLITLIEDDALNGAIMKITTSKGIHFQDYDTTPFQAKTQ
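20 nM HPGD preincubated 15 min at room temperature with compound in 50 mM Tris-HCl pH 8, 0.01% Tween 20. Started with 1 mM NAD+ and 30 uM prostaglandin E2; NADH fluorescence (360/450 nm) read 5 times over 30-s intervals, last minus first.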
ALOX12 inhib = blocks human 12-lipoxygenase activity. purified 12-hLO, xylenol orange hydroperoxide absorbance. Potency, µM (titrated, usually from 57.1 µM), without a hit: at the top dose activity change, negative = inhibition, actives largely listed as inhibitors. 150,000 tested, 0.12% active. AID 1452; also: potency is read from the fitted curve at half-maximal effect; nearly all actives have a fitted effect of over 55% in size
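Xylenol orange chromogenic assay: hydroperoxide from 12hLO oxidises Fe(II), giving red-shifted Fe(III)-XO absorbance. Conditions: 150 nM enzyme, 40 uM arachidonic acid, 25 mM Hepes pH 7.0, 0.01% Triton X-100, 30 min, room temperature.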
Numbers without * were called inactive; i = inactive; ? = inconclusive; . = not tested or not shown; [ ] = dose if it differs, or a comment. Unless noted, calls follow the shape of the dose curve; as a rule, active = well fitted curve in the direction sought with a large enough effect; inconclusive = small, poorly fitted or top-dose-only effect, or another doubt; inactive = no such curve, though single readings can be large; an effect the other way counts as inactive or inconclusive. Unless noted, % is scaled to controls: 0 for no effect and ±100 for the full control effect.

SMILES | ALDH1A1 inh | GLA spleen mod | PNC inhibitor | GLA inh pH 4.5 | HPGD block | ALOX12 inhib
Cc1ccc(SCC(=O)NCC2CCCO2)cc1 (centres undefined) | 5% | 11% | . | -1 | . | .
CCNC(=S)N/N=C/c1cc(C)n(-c2ccc(Cl)cc2)c1C | -1% | -3% | . | -8 | . | .
CN(C)c1ccc(S(=O)(=O)N2CCCCC2)cc1NC(=O)COc1ccccc1F | . | 0% | . | -10 | . | .
Cc1nn(CC(=O)Nc2cccnc2)c(=O)c2ccccc12 | 5% | 4% | . | 9 | . | .
COc1cc(/C=N/Nc2ncc(C(F)(F)F)cc2Cl)cc(OC)c1O | -24% | -3% | -16 | -10 | 14µM* | -8%
C/C(=N\NC(=O)c1ccccc1)c1cc2cc([N+](=O)[O-])ccc2oc1=O | -15% | 7% | ? | -6 | 25µM* | -4%
CCCc1cc(=O)[nH]c(SCc2ccccc2Cl)n1 | 9% | 4% | 18 | 0 | 14µM* | -6%
CCCCCOP(=O)(c1ccccc1)c1ccccc1 | 13% | -15% | -108* | 3 | -4% | -1%
NC(=O)CSc1nnc(-c2ccc(S(=O)(=O)N3CCCCC3)cc2)n1-c1ccccc1 | 16µM* | -7% | ? | 3 | -26% | -3%
O[C@@H]1CO[C@H]2C1OC[C@@H]2O (some centres undefined) | . | 2% | . | . | . | .
Cc1cc(=O)[nH]c(N/N=C/c2cccs2)n1 | -14% | 3% | ? | -3 | -14% | -1%
N=C1S/C(=C\c2ccco2)C(=O)N1c1nccs1 | 10µM* | 6% | . | -5 | . | .
Cc1ccc(CC(=O)NCc2ccc(Cl)cc2)cc1 | ? | -5% | . | 0 | . | .
CC(=O)N(CN1C(=O)c2ccccc2C1=O)c1ccccc1 | ? | 2% | -3 | 9 | -11% | -7%
COc1ccc(/C=C/C(=O)c2cc(F)ccc2OC(=O)c2ccccc2C)cc1OC | 6% | -6% | -88* | -5 | -16% | 2%
O=C(c1ccc(Cl)cc1)c1oc2ccccc2c1CS(=O)c1ccc(Cl)cc1 (centres undefined) | 4µM* | -7% | ? | -15 | -18% | -29%
O=C1/C(=C\c2cccs2)N=C(c2cccs2)N1Nc1ccccc1 | 14µM* | -1% | 15 | -5 | -28% | -16%
CC(O)CNCCNCc1c(OCc2ccccc2)ccc2ccccc12 (centres undefined) | 28µM* | 19% | -9 | -4 | -9% | -3%
O=C(NC(=S)Nc1cc(S(=O)(=O)N2CCOCC2)ccc1O)c1ccco1 | 25µM* | 2% | . | -2 | . | .
COc1ccc(N(C(C)=O)S(=O)(=O)c2cccc3cccnc23)cc1 | 1% | -12% | -17 | 4 | -1% | -3%
CO[C@@H]1COC(=O)C/C=C\[C@H](C)[C@H](OC)COC(=O)[C@H](C)NC(=O)C/C=C\[C@H]1C | -2%[13.5 µM] | -12%[17.5 µM] | . | . | . | .
c1ccc(CNc2ncncc2-c2ccoc2)cc1 | ? | -3% | . | . | . | .
CC(=O)N1CC[C@H]2CC(=O)CC[C@@]21C | 3%[120 µM] | 1%[181 µM] | . | -8 | -5% | 5%[0.00818 µM]
COc1cccc(/C=N/NC(=O)Cn2cnc3c2c(=O)n(C)c(=O)n3C)c1 | . | -11% | . | -2 | . | .
COc1ccccc1C1=Nn2c(nnc2-c2ccccc2OC)SC1 | . | -1% | . | . | . | .
SMILES | ALDH1A1 inh | GLA spleen mod | PNC inhibitor | GLA inh pH 4.5 | HPGD block | ALOX12 inhib
CCSc1n[nH]c(=S)s1 | 1.8µM* | 5% | . | 11 | . | .
O=C(CCCSc1nc(-c2ccco2)cc(C(F)(F)F)n1)NCc1cccs1 | ? | 5% | ? | -3 | 18µM* | -11%
Cc1ccc(C(=O)N2CCN(C3c4cccc5cccc(c45)C3NS(=O)(=O)c3ccccc3)CC2)cc1 (centres undefined) | 22µM* | -1% | -20 | 2 | -6% | -1%
CCN1C(=O)CC(Sc2ccccc2C(=O)O)C1=O (centres undefined) | 0% | -11% | ? | 4 | 1% | -4%
CC1=CCC2COC(c3ccc[n+](Cc4ccccc4)c3)C1C2 (centres undefined) | ? | 7% | ? | 5 | -2% | -2%
CCCCSc1nnc(CSc2nc3nc(C)cc(C)n3n2)o1 | -7% | -8% | -6 | 4 | 25µM* | 0%
COC(=O)c1ccc(C(NC(=O)OCc2ccccc2)/C(=C/[C@@H](C)C(=O)NCc2ccc(OC)c(O)c2)c2cccnc2)cc1 (some centres undefined) | -5% | -1% | . | -3 | -17% | -3%
CCNc1oc(COc2ccccc2F)nc1C#N | ? | -5% | -13 | -4 | 14µM* | -9%
Cc1cc2oc(=O)cc(-c3ccccc3)c2c(C)c1-c1cccc(N)c1 | 25µM* | 1%[119 µM] | . | -11 | -13% | 1%[0.00818 µM]
C=CC(C)(O)CC/C=C(\C)CCC=C(C)C (centres undefined) | -6% | 11% | . | -9 | -5% | 2%
Cc1cnc(NC(=O)Cc2c[nH]c3ccccc23)s1 | 25µM* | 9% | 18 | -2 | . | -5%
O=C1c2ccccc2C(=O)c2c(O)c(O)cc(O)c21 | ? | 6% | . | -2 | 25µM* | ?
COc1ccc(/C(N)=N/OC(=O)C2CCC(=O)N2S(=O)(=O)c2ccc(C)cc2)cc1 (centres undefined) | -11% | -1% | -89* | -4 | -12% | -4%
CCCCNC(=O)c1ccc2nc(-c3ccco3)c(-c3ccco3)nc2c1 | 5µM* | 2% | ? | ? | 25µM* | -6%
Cc1cnc(CNc2ncncc2-c2ccoc2)cn1 | ? | 7% | . | . | . | .
O=c1c(Cl)cc(Cl)nn1-c1ccccc1 | 32µM* | -2% | ? | 5 | -17% | -1%
COc1ccccc1NC=C1C(=O)OC2(CCCCC2)OC1=O | 0.056µM* | -9% | 5 | -1 | ? | -8%
O=C(Cn1cnc2c(nnn2Cc2ccc(Cl)cc2)c1=O)c1ccccc1 | ? | 5% | . | 1 | . | .
Cc1cc(Cn2cnc3c2C[C@@H](C(=O)O)N(C(=O)C(c2ccccc2)c2ccccc2)C3)ccc1N(C)C | ? | 6% | . | -14 | -7% | -5%
O=[N+]([O-])c1ccc(O)c(/C=N/Nc2nc3ccccc3[nH]2)c1 | ? | 1% | -93* | -2 | -17% | 1%
O=c1c2ccccc2nc(SCc2nc3ccccc3s2)n1Cc1ccco1 | -5% | -5% | -85* | -3 | -15% | -4%
COc1ncc2nc(-c3ccc(F)cc3)c(=O)n(C3CC3)c2n1 | ? | -16% | . | . | . | .

Assay outcomes deposited in PubChem BioAssay by National Center for Advancing Translational Sciences (NCATS).
